Only a selection was taken, and hits are over-represented in it overall.
Pf Dd2 growth = blocks in vitro growth of P. falciparum Dd2. P. falciparum Dd2 growth, SYBR Green, 72 h. hit rate 4.3% among 120,000. AID 1347417. Potency, µM (highest dose often 28.9 µM), hits mostly inhibitors; active means well fitted inhibition curve with a large enough effect; further: nearly all actives have a fitted effect of over 65% in size
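Infected erythrocytes (Dd2, 0.3% parasitemia, 2.5% hematocrit final) are added to compound in RPMI-1640/Albumax II medium, grown 72 h at 37C in low oxygen, then lysed with saponin/Triton-X containing SYBR Green and read by fluorescence.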
A number is an active result; – = inactive; [ ] = another dose, or the depositor's remark.

SMILES | Pf Dd2 growth
CC(C)NC(=O)N[C@H]1CCN2C(=O)c3ccccc3NC(=O)[C@@H]2C1 | –
Cc1ccccc1C(=O)N1CCC2(CC1)CN(c1ncccn1)CC2CO (configuration not stated) | –
COc1ccc(C(=O)Nc2nc3c(s2)C[C@@H]2[C@](C)(CO)[C@H](O)CC[C@@]2(C)[C@@H]3CC(=O)NCCNC(C)=O)cc1 | –
CN1CCN(C2(CNC(=O)c3ccc(C(C)(C)C)cc3)CCCCC2)CC1 | –
Cc1ccc2c(CNCC(C)c3ccccc3)c(C(=O)O)n(Cc3ccccc3C)c2c1 (configuration not stated) | –
CN(Cc1cc(-c2ccccc2)on1)C(=O)CN1C[C@@H]2CC[C@H](CC1=O)N2 | –
COCCN1C(=O)[C@H]2CN(CCC(C)C)C[C@H]2C1=O | –
COc1ccc(CN2C(=O)COC[C@@H]2[C@H](O)c2ccc(NC(C)=O)cc2)cc1 | –
O=C(NCc1cccc(F)c1)N1CCCC(Cn2cnc3cccnc32)C1 (configuration not stated) | –
Cc1cccc(CN2CCc3c(n(Cc4cccnc4)n(-c4ccccc4)c3=O)C2)n1 | –
CC1CCN(CCCNC(=O)CN2C(=O)CSc3ccc(S(=O)(=O)N4CCC(C)CC4)cc32)CC1 | 8.91µM
Cc1ccc(C(C)C)c(OCC(=O)Nc2cccc(-c3nc4ncccc4o3)c2)c1 | –
COc1ccc(NC(=O)c2c(-c3cnn(C)c3NCc3ccccc3)noc2C)cc1 | –
CC(=O)N1CCC([C@@H]2CN(C(=O)COc3ccccc3)C[C@H]2CO)CC1 | –
COc1ccc(-c2ccc3c(N)c(C(=O)Nc4ccc(C(F)(F)F)cc4)sc3n2)cc1OC | –
O=C(NCC1CC1)c1csc(N2CCN(c3ccccc3F)CC2)n1 | –
O=C(C[C@@H]1O[C@H](CNC(=O)Nc2ccccc2)[C@@H](O)[C@H]1O)NC1CC1 | –
Cc1ccc(S(=O)(=O)N2CCc3c(C(=O)NCc4ccccn4)cccc32)cc1 | –
CC(C)CC(=O)NCCC1CCN(C(=O)Nc2ccccc2)CC1 | –
Cc1ccncc1-c1c(C)nn2c1N(Cc1ccc(C(=O)O)cc1)CCC2 | –
O=C(C[C@@H]1CCNC[C@@H]1Cc1cc(-c2ccccc2)on1)NC1CC1 | –
Cc1cc(F)ccc1-c1cccc(COc2cnc3c(ccn3CC(=O)O)c2)c1 | –
O=C(c1ccc(-n2ccnc2)cc1)N1CCC(c2[nH]ncc2-c2ccccc2)CC1 | –
O=C1CCC(C(=O)N[C@@H]2COCC[C@@H]2OCc2cscn2)=NN1 | –
CCOc1ccc(NC(=O)C(NS(=O)(=O)c2cccc3nsnc23)c2ccccc2)cc1 (configuration not stated) | –
SMILES | Pf Dd2 growth
CC1=C[C@@H](CNCc2ccc(C#N)cc2)[C@H](C(C)C)C[C@H]1Cc1nnc(-c2cccnc2)o1 | –
Cc1cc(F)ccc1OC1CN(CC2CCCCC2)C1 | 8.9µM
Cn1nc(-c2ccccc2F)c2cc(C(=O)NCc3ccc(Cl)cc3)sc21 | –
CCc1ccccc1NC(=O)c1sc(-n2nc(C)c(Cc3ccc4c(c3)OCO4)c2C)nc1C | 3.98µM
CNC(=O)Cn1nc(C2CCN(C(=O)c3ccccc3F)CC2)c2c1CCOC2 | –[5.79 µM]
COc1cccc(-c2cnc([C@@H]3COCCN3Cc3ccccc3)[nH]2)c1 | 11µM
CC1(C(=O)O)CCN(C(=O)c2ccc3c(c2)OCO3)CC1 | –
CN1CC(=O)N(c2ccccc2)Cc2c(NC3CC3)ncnc21 | –
Cc1cnc(-c2ccccc2)n1C1CCCN(C(=O)COc2ccc(F)cc2)C1 (configuration not stated) | 2.8µM
COCCCNc1ccc2nnc(-c3ccc(C)cn3)n2n1 | –
CN(Cc1ccc(-c2ccccc2)cc1)Cc1cccnc1 | 3.98µM
CC(=O)N1CCc2c(sc3c2c(=O)n(Cc2ccccc2)c(=O)n3Cc2cccc(Cl)c2)C1 | 10µM
CC(=O)N1CC2(CCN(Cc3ccc(Cl)cc3)CC2)Cc2ccccc21 | –
CCCCN1CC(c2nc3ccccc3n2CCCCOc2ccccc2C)CC1=O (configuration not stated) | 10µM
COc1ccc(Cn2c(C3CCN(C(=O)c4ccc(F)cc4)CC3)n[nH]c2=O)cc1 | –
CCc1noc(Cn2nc(-c3ccccc3)c3ccccc3c2=O)n1 | –
COc1ccc(NC(=O)N2C[C@@H](F)C[C@H]2C(=O)N2CCCCC2)cc1OC | –
C=CCC1(C(=O)O)CCCN(C(=O)c2cn(CCN)nn2)C1 (configuration not stated) | –
COc1ccc(CCNC(=O)Cc2c(C)c3cc4c(C)coc4c(C)c3oc2=O)cc1 | –
CC(C)C1=NOC2(CCN(C(=O)c3ccc4c(c3)OCO4)C2)C1 (configuration not stated) | –
OC[C@H]1CCN(c2ccnc3c(C(F)(F)F)cccc23)C[C@H]1O | –
COc1ccc(NC(=O)C2(C)CCCc3cnc(Nc4cccnc4)nc32)cc1 (configuration not stated) | –
COc1ccc(C(=O)NCCc2noc(-c3ccncc3)n2)cn1 | 2.51µM
CNCc1ccc(N2CCCC2)cc1 | –
